Assays:
Assay in all cases: PBM binding z-score (relative to random genomic background probes); higher = stronger binding; sequences stand for … in GC…GCGATTGACAGCGTAGAATGAAGG
[1] = tested on: FXR:RXRa (NR concentration 270 nM, RXRa partner concentration 90 nM)
Method in brief: (§1)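 Probes were double-stranded and carried 34-nt variable regions with direct-repeat seeds, single-nucleotide variants, half-site ablations and random human genomic background sequences, printed on custom Agilent 4×180K protein-binding microarrays. Arrays were incubated 1 h with ligand-free nuclear receptor dimers in PBS pH 7.4, 2% milk, 0.02% Triton X-100, 1 mM DTT, 0.2 mg/mL BSA and 0.4 mg/ml salmon testes DNA. Antibodies against each partner (one per run) detected binding, and scanned fluorescence was regression-normalized. Binding z-scores use the random background probes as reference.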

[2] = tested on: LXRa:RXRa (NR concentration 270 nM, RXRa partner concentration 90 nM)
Method in brief: as §1

[3] = tested on: LXRa homodimer (NR concentration 270 nM)
Method in brief: as §1

[4] = tested on: LXRb:RXRa (NR concentration 270 nM, RXRa partner concentration 90 nM)
Method in brief: as §1

[5] = tested on: LXRb homodimer (NR concentration 270 nM)
Method in brief: as §1

[6] = tested on: PPARa:RXRa (NR concentration 270 nM, RXRa partner concentration 90 nM)
Method in brief: as §1

[7] = tested on: PPARg:RXRa (NR concentration 180 nM, RXRa partner concentration 90 nM)
Method in brief: as §1

[8] = tested on: PPARg:RXRa 270nM:90nM, anti-RXR (NR concentration 270 nM, RXRa partner concentration 90 nM)
Method in brief: as §1

[9] = tested on: PPARg:RXRa 30nM:10nM, anti-RXR (NR concentration 30 nM, RXRa partner concentration 10 nM)
Method in brief: as §1

[10] = tested on: PPARg:RXRa 90nM:30nM, anti-RXR (NR concentration 90 nM, RXRa partner concentration 30 nM)
Method in brief: as §1

Row | Sequence | PBM binding z-score [1] | PBM binding z-score [2] | PBM binding z-score [3] | PBM binding z-score [4] | PBM binding z-score [5] | PBM binding z-score [6] | PBM binding z-score [7] | PBM binding z-score [8] | PBM binding z-score [9] | PBM binding z-score [10]
1 | GCTATTACTTGAAAGGGCAACCGAATGATTCTCG | 0.128 | 0.738 | 0.277 | 0.831 | 0.248 | 1 | 0.583 | 0.184 | 0.177 | 0.0562
2 | TCATATAGGTAAAAGGTGAAAGTGGGTGTGGTAA | 2.2 | 2.19 | 0.716 | 2.45 | 0.97 | 5.49 | 9.05 | 8.74 | 8.47 | 9.1
3 | CCTCGGAGGACAACAGGTGGTCAGAGCTGCCAGA | -0.329 | -0.519 | -0.443 | -0.782 | -1.09 | -0.623 | -0.311 | -0.79 | -1.45 | -1.37
4 | CCAGACAGGTGAGAAGGGAACTCAGCCTCGATTA | -0.0941 | -0.0473 | 0.111 | -0.208 | -0.526 | -0.0624 | 0.318 | 0.174 | -0.465 | -0.306
5 | CCGACTGGGGCAAGGTTAACATAACGCACAGCCA | 0.315 | 0.681 | -0.0664 | 0.737 | -0.786 | 2.59 | 4.38 | 4.92 | 2.68 | 4.38
6 | CAAACTAGGACAAAGGTCAAAGTCGAGCCAACCA | 6.31 | 6.08 | 4.5 | 5.58 | 2.61 | 7 | 12.1 | 10.6 | 10.9 | 11.9
7 | CCAACTAGGTCAAAGGTCAAAGTCGAGCCAACCA | 8.45 | 7.12 | 5.59 | 7.28 | 3.01 | 7.64 | 13.6 | 10.9 | 13.2 | 12.7
8 | CCTTACGGGACACTGACAGGTTATAGCATTTGGA | -0.0808 | -0.0885 | 0.186 | 0.0675 | -0.248 | -0.0851 | 0.499 | -0.397 | 0.123 | -0.284
9 | CTAACTAGGTCAAGGACAGTGAATCTCCGCACGC | 3.07 | 2.43 | 0.51 | 1.58 | 0.129 | 4.99 | 8.18 | 6.92 | 4.93 | 6.92
10 | AAAACGAGGGCACGCTGAGTTGATAGCAGAGTAG | 0.97 | 0.877 | -0.416 | 0.344 | -0.954 | 2.42 | 2.99 | 2.58 | 0.579 | 1.87
11 | AATACAGGGTCACTAGGCCACAGTAGGTACGAAT | 6.38 | 4.76 | 1.17 | 4.02 | 1.04 | 6.17 | 8.82 | 7.43 | 4.24 | 6.72
12 | CCAGAAAGGTGAGAAGGTAACTCAGCCTCGATTA | 0.521 | 0.782 | -0.167 | 0.842 | -0.293 | 2.47 | 1.02 | 1.49 | 0.32 | 0.796
13 | TAGCCTAGGTCATGGGCCAGTACACCACGCGAAC | 4.77 | 3.08 | 0.269 | 2.41 | 0.439 | 4.05 | 3.9 | 3.76 | 1.09 | 2.8
14 | CCTCGGAGCACAACAGGAGGTCAGAGCTGCCAGA | 0.811 | 1.54 | 1.97 | 1.4 | -0.755 | 1.65 | 0.0996 | 0.038 | -0.859 | -0.308
15 | ATCGAAAGGTCTTGAGGTGAGTATACAGAAAGGC | 0.305 | 0.206 | -0.36 | 0.394 | -0.0662 | 1.68 | 1.15 | 0.897 | 0.286 | 0.647
16 | CCTAGCAGGCCAATCTGGGTCACACAAGGCTTGA | 1.88 | 1.82 | -0.247 | 1.21 | -0.968 | 3.68 | 3.08 | 2.68 | 0.555 | 2.1
17 | CCGACTGGGGCATAAGGTTACCATGAGCCAGCCC | 0.192 | 1.36 | -0.247 | 0.153 | -1.3 | 1.9 | 2.48 | 3.24 | 1.36 | 2.8
18 | TCGAGTAGGTTACCAATGGTGCATTCAGCTTTCT | -0.236 | 1.22 | -0.491 | 0.425 | -1.1 | 0.801 | 0.0197 | 1.1 | 0.784 | 1.06
19 | CAAACTAGGTCAAGGTCAAAGTGGGTTTGTGCCA | 6.71 | 5.42 | 3.68 | 4.73 | 1.29 | 6.04 | 9.42 | 7.89 | 6.5 | 8.27
20 | TCTAGTTGGTCACGCAGGTCACACACGACGGGTA | 1.94 | 1.98 | 1.08 | 2.09 | 0.279 | 2.87 | 2.09 | 2.99 | 3.37 | 2.92
21 | CCGTCTGGGGCAGAAAGGTTACCATACCATCCGG | 0.119 | 0.206 | -0.115 | 0.58 | -1.19 | 1.64 | 0.9 | 1.95 | 0.171 | 0.988
22 | TCGAGTAGGTTAGGGGCAGTCAGAATGGCGTCGA | 0.232 | 0.211 | -0.0968 | 0.86 | -0.416 | 1.11 | 0.492 | 1.58 | 0.558 | 1.36
23 | CCTGCGAGGTCAATGGTCAGCTAAAGCAGCTCGC | 7.26 | 5.25 | 0.691 | 4.29 | 0.981 | 5.73 | 5.75 | 6.01 | 2.22 | 4.25
24 | CTAGCAAGGTGAACAAGGTCGTTGATTACTATTC | 1.2 | 1.17 | -0.0996 | 1.45 | -1.03 | 2.39 | 0.843 | 1.3 | 0.0127 | 0.796

Source: the supplement of paper PMC6555819
